# Results taken from PubChem BioAssay (Tox21).
# Inconclusive results are not listed. A call without a number means that no potency is given here. Values without a mark were called inactive. Active and inactive are the calls of the source. Unless noted, calls follow the shape of the full dose curve.
# Test system: not listed separately
# Assay: qHTS assay to identify small molecule agonists of the AP-1 signaling pathway - cell viability counter screen (AID 1159525); also: nearly all actives have a fitted effect of over 55% in size
# Conditions: ME-180 AP-1-bla cells viability, ATP luminescence, 5 h; series mostly up to 76.8 µM
# Summary of the method: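 Same-well cytotoxicity counter screen of the Tox21 10K library in ME-180 cells. The readout is ATP-dependent luminescence after 5 h compound treatment. Data are normalised to DMSO and tetra n-octyl ammonium bromide controls.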
# Potency is read from the fitted curve at half-maximal effect.
SMILES,Potency,"viability change, negative = cytotoxic"
ClC(c1ccccc1)(c1ccccc1)c1ccccc1,inactive,–
CCOC=C(C(=O)OCC)C(=O)OCC,inactive,–
c1ccc2occc2c1,inactive,–
CCCCNc1ccc(NCCCC)c2c1C(=O)c1ccccc1C2=O,–,-8.5% [at 15.8 µM]
NC(=O)C1CO1 (stereo not drawn),inactive,–
Cc1c(Cl)c(=O)oc2cc(O)ccc12,inactive,–
CCCCCN=C(N)N/N=C/c1c[nH]c2ccc(OC)cc12,23.9 µM (active),–
CCc1c(C)cc(N)c(CC)c1N,inactive,–
CCn1c2ccccc2c2ccccc21,inactive,–
CC(=O)[C@]1(O)Cc2c(O)c3c(c(O)c2[C@@H](O[C@H]2C[C@H](N)[C@H](O)[C@H](C)O2)C1)C(=O)c1ccccc1C3=O,inactive,–
CCN(CC)c1ccc(N=Nc2ccccc2)cc1,inactive,–
CCc1cccc(C)c1N(C(=O)C(=O)O)C(C)COC (stereo not drawn),inactive,–
NCc1cccc(C2CCN(C(=O)c3ccc(C#Cc4ccccc4F)o3)CC2)c1,54.9 µM (active),–
Cc1ccc(N=Nc2c(O)ccc3ccccc23)c(C)c1,inactive,–
C/C=C/C(=O)OCC(C)C,inactive,–
N#CCCOCCC#N,inactive,–
O=C1OC2(c3ccccc31)c1ccc(O)c(Br)c1Oc1c2ccc(O)c1Br,inactive,–
COc1cc2ncnc(Nc3cccc(Cl)c3)c2cc1OC,–,-9.86% [at 15.8 µM]
[Cl][Eu]([Cl])[Cl],inactive,–

SMILES,Potency,"viability change, negative = cytotoxic"
NCc1ccco1,inactive,–
CC(O)(c1ccc(Cl)cc1)c1ccc(Cl)cc1,54.9 µM (active),–
CC(C)(c1ccc(Oc2ccc(N)cc2)cc1)c1ccc(Oc2ccc(N)cc2)cc1,inactive,–
CC(C)=NNC(N)=S,inactive,–
C=C(C)CCO,inactive,–
CN1CCN(C)CC1,inactive,–
CC(=O)Nc1ccc(N=Nc2cc(C)ccc2O)cc1,inactive,–
CCOC(=O)C1=NN(c2ccc(Cl)cc2Cl)C(C)(C(=O)OCC)C1 (stereo not drawn),inactive,–
CCN(CC)c1ccc(C=O)cc1,inactive,–
O=C(NCc1ncc(C(F)(F)F)cc1Cl)c1c(Cl)cccc1Cl,inactive,–
C=Cc1ccc(O)c(OC)c1,inactive,–
CCCCCCCCOC(=O)c1cc(O)c(O)c(O)c1,54.9 µM (active),–
O=C1C=CC(=O)N1c1cccc(N2C(=O)C=CC2=O)c1,13.8 µM (active),–
COCCC(=O)OC,inactive,–
C=C[Si](C)(C)Cl,–,-3.04% [at 6.97 µM]
Cc1ccc(S(=O)(=O)C(I)I)cc1,17.4 µM (active),–
C=C1C(CCl)(CCl)C2(Cl)C(Cl)C(Cl)C1(Cl)C2(Cl)Cl (stereo not drawn),43.1 µM (active),–
Cc1ccc(C=O)cc1,inactive,–

# Test system: not listed separately
# Assay: qHTS assay to identify small molecule agonists of the AP-1 signaling pathway (AID 1159526)
# Conditions: ME-180 (cervical carcinoma) AP-1-bla reporter, beta-lactamase FRET ratio, 5 h; series mostly up to 76.8 µM
row,SMILES,Potency
1,ClC(c1ccccc1)(c1ccccc1)c1ccccc1,inactive
2,Cc1ccc(N=Nc2c(O)ccc3ccccc23)c(C)c1,inactive
3,C/C=C/C(=O)OCC(C)C,54.9 µM (active)
4,CCN(CC)c1ccc(C=O)cc1,inactive
5,O=C(NCc1ncc(C(F)(F)F)cc1Cl)c1c(Cl)cccc1Cl,inactive

# Molecular target: Retinoic acid receptor RXR-alpha (Homo sapiens) (UniProt P19793)
# Assay: qHTS assay to identify small molecule agonists of the RXR signaling pathway (AID 1159527); also: nearly all actives have a fitted effect of over 35% in size
# Conditions: HEK293T RXRa-UAS-bla, beta-lactamase ratio, 16 h; series mostly up to 76.8 µM
# Summary of the method: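 Cells plated at 2,000/well, rested 5 hr at 37 C, pin-dosed with DMSO compound solutions, incubated 16 hr, then loaded with B/G FRET substrate for 2 hr at RT before dual-emission fluorescence reading.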
# Chain of Retinoic acid receptor RXR-alpha (Homo sapiens) (P19793 whole entry, looked up): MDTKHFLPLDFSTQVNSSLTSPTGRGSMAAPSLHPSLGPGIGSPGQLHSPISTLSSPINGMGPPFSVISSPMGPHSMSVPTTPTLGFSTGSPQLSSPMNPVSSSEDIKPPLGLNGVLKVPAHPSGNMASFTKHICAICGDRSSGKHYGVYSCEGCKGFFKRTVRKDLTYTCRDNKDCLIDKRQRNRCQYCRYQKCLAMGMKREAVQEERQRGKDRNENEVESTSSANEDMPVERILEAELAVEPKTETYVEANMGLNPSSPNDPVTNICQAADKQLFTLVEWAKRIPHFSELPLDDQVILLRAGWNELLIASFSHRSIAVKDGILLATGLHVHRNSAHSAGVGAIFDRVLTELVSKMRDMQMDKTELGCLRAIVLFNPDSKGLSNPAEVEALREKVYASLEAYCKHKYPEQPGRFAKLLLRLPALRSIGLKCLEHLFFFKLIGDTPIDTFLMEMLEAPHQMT
SMILES,Potency,activation
CCOC=C(C(=O)OCC)C(=O)OCC,inactive,–
c1ccc2occc2c1,12.3 µM (active),–
CCCCNc1ccc(NCCCC)c2c1C(=O)c1ccccc1C2=O,–,10.8% [at 15.8 µM]
NC(=O)C1CO1 (stereo not drawn),inactive,–
CCc1c(C)cc(N)c(CC)c1N,inactive,–
CCn1c2ccccc2c2ccccc21,inactive,–
CCc1cccc(C)c1N(C(=O)C(=O)O)C(C)COC (stereo not drawn),inactive,–
N#CCCOCCC#N,inactive,–
COc1cc2ncnc(Nc3cccc(Cl)c3)c2cc1OC,–,-15.1% [at 15.8 µM]
[Cl][Eu]([Cl])[Cl],inactive,–
NCc1ccco1,inactive,–
C=C(C)CCO,inactive,–
CN1CCN(C)CC1,inactive,–
CCOC(=O)C1=NN(c2ccc(Cl)cc2Cl)C(C)(C(=O)OCC)C1 (stereo not drawn),inactive,–
C=Cc1ccc(O)c(OC)c1,inactive,–
COCCC(=O)OC,inactive,–
C=C[Si](C)(C)Cl,–,0.333% [at 6.98 µM]
Cc1ccc(C=O)cc1,inactive,–

# Test system: not listed separately
# Assay: qHTS assay to identify small molecule agonists of the RXR signaling pathway - cell viability counter screen (AID 1159529; active = well fitted cell-killing curve with a large enough effect in the repeat runs; also: nearly all actives have a fitted effect of over 50% in size;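 as to activity change, negative = cytotoxicity: HEK 293T cells carrying an RXR-alpha UAS beta-lactamase reporter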)
# Conditions: RXR-alpha-bla HEK293T viability, CellTiter-Glo, 16 h; series mostly up to 76.8 µM
# Summary of the method: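 Steps: seed RXR-alpha-UAS-bla HEK 293T cells in assay medium containing 2% charcoal-stripped FBS; incubate 5 hr; add compounds in DMSO; incubate 16 hr at 37 C; after the bla read, add CellTiter-Glo and read luminescence at 30 min.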
SMILES,Potency,"activity change, negative = cytotoxicity"
ClC(c1ccccc1)(c1ccccc1)c1ccccc1,inactive,–
CCOC=C(C(=O)OCC)C(=O)OCC,inactive,–
c1ccc2occc2c1,inactive,–
CCCCNc1ccc(NCCCC)c2c1C(=O)c1ccccc1C2=O,–,10.1% [at 15.8 µM]
Cc1c(Cl)c(=O)oc2cc(O)ccc12,inactive,–
CCCCCN=C(N)N/N=C/c1c[nH]c2ccc(OC)cc12,7.56 µM (active),–
CCc1c(C)cc(N)c(CC)c1N,inactive,–
CC(=O)[C@]1(O)Cc2c(O)c3c(c(O)c2[C@@H](O[C@H]2C[C@H](N)[C@H](O)[C@H](C)O2)C1)C(=O)c1ccccc1C3=O,inactive,–
CCN(CC)c1ccc(N=Nc2ccccc2)cc1,19.5 µM (active),–
CCc1cccc(C)c1N(C(=O)C(=O)O)C(C)COC (stereo not drawn),inactive,–
NCc1cccc(C2CCN(C(=O)c3ccc(C#Cc4ccccc4F)o3)CC2)c1,13.8 µM (active),–
Cc1ccc(N=Nc2c(O)ccc3ccccc23)c(C)c1,inactive,–
C/C=C/C(=O)OCC(C)C,inactive,–
N#CCCOCCC#N,inactive,–
O=C1OC2(c3ccccc31)c1ccc(O)c(Br)c1Oc1c2ccc(O)c1Br,inactive,–
COc1cc2ncnc(Nc3cccc(Cl)c3)c2cc1OC,–,-0.839% [at 15.8 µM]
[Cl][Eu]([Cl])[Cl],inactive,–

SMILES,Potency,"activity change, negative = cytotoxicity"
NCc1ccco1,inactive,–
CC(O)(c1ccc(Cl)cc1)c1ccc(Cl)cc1,38.9 µM (active),–
CC(C)(c1ccc(Oc2ccc(N)cc2)cc1)c1ccc(Oc2ccc(N)cc2)cc1,inactive,–
CC(C)=NNC(N)=S,inactive,–
C=C(C)CCO,inactive,–
CN1CCN(C)CC1,inactive,–
CC(=O)Nc1ccc(N=Nc2cc(C)ccc2O)cc1,inactive,–
CCOC(=O)C1=NN(c2ccc(Cl)cc2Cl)C(C)(C(=O)OCC)C1 (stereo not drawn),inactive,–
CCN(CC)c1ccc(C=O)cc1,inactive,–
C=Cc1ccc(O)c(OC)c1,inactive,–
CCCCCCCCOC(=O)c1cc(O)c(O)c(O)c1,43.6 µM (active),–
O=C1C=CC(=O)N1c1cccc(N2C(=O)C=CC2=O)c1,11 µM (active),–
COCCC(=O)OC,inactive,–
Cc1ccc(S(=O)(=O)C(I)I)cc1,12.3 µM (active),–
C=C1C(CCl)(CCl)C2(Cl)C(Cl)C(Cl)C1(Cl)C2(Cl)Cl (stereo not drawn),24.3 µM (active),–
Cc1ccc(C=O)cc1,inactive,–
